This passage reports AC50 and outcome results from PubChem BioAssay (EPA / NIEHS).

A word on the AC50: it is the concentration giving half of the maximal activity seen.

Molecules are shown by their SMILES. Results filed as inconclusive are left out. The source made the active and inactive calls. How the source made its calls: active means hit-call score of the fitted dose curve at least 0.9, where 1 is the maximum; inconclusive means response in the unintended direction; inactive means score below 0.9.

Sequence of rat Acetylcholinesterase (AChE), Ache (gene 83817) (P37136 whole entry, looked up): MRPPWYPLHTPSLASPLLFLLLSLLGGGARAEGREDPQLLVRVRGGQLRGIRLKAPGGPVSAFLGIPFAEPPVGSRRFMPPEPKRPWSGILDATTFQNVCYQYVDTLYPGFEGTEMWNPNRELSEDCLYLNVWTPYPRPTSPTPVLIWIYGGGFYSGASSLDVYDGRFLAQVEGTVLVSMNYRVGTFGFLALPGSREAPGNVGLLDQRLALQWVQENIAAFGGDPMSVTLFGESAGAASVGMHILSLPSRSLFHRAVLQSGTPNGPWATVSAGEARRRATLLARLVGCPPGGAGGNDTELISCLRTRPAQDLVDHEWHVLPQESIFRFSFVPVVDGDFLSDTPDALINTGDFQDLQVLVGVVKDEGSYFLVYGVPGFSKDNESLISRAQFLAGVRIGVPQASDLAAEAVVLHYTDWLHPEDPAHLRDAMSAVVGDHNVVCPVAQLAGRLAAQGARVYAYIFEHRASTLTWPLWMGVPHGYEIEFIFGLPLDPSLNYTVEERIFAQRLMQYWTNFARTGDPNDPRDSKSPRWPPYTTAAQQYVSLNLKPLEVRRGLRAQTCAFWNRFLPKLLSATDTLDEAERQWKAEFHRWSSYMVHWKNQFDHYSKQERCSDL

The assay has as its target rat Acetylcholinesterase (AChE), Ache (gene 83817) (UniProt P37136). Put plainly: NVS_ENZ_rAChE: NovaScreen (NVS) Enzymatic Assay for rat Acetylcholinesterase (AChE) (AID 2283233). The protocol:
NVS_ENZ_rAChE is a biochemical, single-readout assay that uses extracted gene-proteins from Rat brain membranes in a tissue-based cell-free assay. Measurements were taken 0.33 hour after chemical dosing in a 96-well plate.NVS_ENZ_rAChE is one of one assay component(s) measured or calculated from the NVS_ENZ_rAChE assay. It is designed to make measurements of enzyme activity, a form of enzyme reporter, as detected with absorbance signals by Colorimetric technology.Data from the assay component NVS_ENZ_rAChE was analyzed into 1 assay endpoint. This assay endpoint, NVS_ENZ_rAChE, was analyzed in the positive analysis fitting direction relative to DMSO as the negative control and baseline of activity. Using a type of enzyme reporter, loss-of-signal activity can be used to understand changes in the enzymatic activity as they relate to the gene Ache. Furthermore, this assay endpoint can be referred to as a primary readout, because this assay has produced multiple assay endpoints where this one serves a enzymatic activity function. To generalize the intended target to other relatable targets, this assay endpoint is annotated to the esterase intended target family, where the subfamily is acetylcholinesterase.
Binding assays used specific radioligands (tritiated, iodinated) with non-radioactive competitive displacement ligands in agonist or antagonist protocols (as indicated) and various reference compounds and inhibitors to titrate specific binding to receptors and transporters. Most enzyme assays (CYPs, kinases, phosphatases, proteases, HDACs) used recombinant protein and specific substrates (fluorescence mostly, some colorimetric and radioactive) and inhibitors, followed by a biochemical separation of substrate and product. All assays for the biochemical HTS were initially run in duplicate at a single concentration (10 uM for CYP450 assays and 25 uM for all others). Assay-chemical combinations meeting a pre-defined threshold (e.g., 30% inhibition and other criteria defined below) were then run in singleton concentration-response format with maximum concentration of 20 uM for CYPs and 50 uM for all others. Each assay was run with positive and negative controls, and concurrent controls on every plate. The follow-up (secondary) screen tested active chemical-pairs in concentration series, as well as a few additional assays not tested in the primary screen, some selected negative inactives, and several cases re-run in the concentration series for confirmatory purposes.
Turning to `CN(C)C(=O)C1(N2CCCCC2)CCN(CC[C@@]2(c3ccc(Cl)c(Cl)c3)CN(C(=O)c3ccccc3)CCO2)CC1`, the concentration at half-maximal activity (AC50) was 9.53 µM (active).

`CCOC(=O)C1=NOC(c2ccccc2)(c2ccccc2)C1`: the result was inactive.

For `COc1cc(C(C)C)c2c(c1)S(=O)(=O)N(COc1cc(=O)n3cccc(OCCN4CCCCC4)c3n1)C2=O`, the concentration at half-maximal activity (AC50) is 6.25 µM (active).

On to `CCCCCCCC(=O)O`, for which the result was inactive.

`O=C1c2c(O)ccc(Nc3ccc(CCO)cc3)c2C(=O)c2c([N+](=O)[O-])ccc(O)c21`: the AC50 is 1.91 µM (active).

In the case of `NC(=O)N(O)[C@@H]1C=C[C@H](Oc2cccc(Oc3ccc(F)cc3)c2)C1`, the molecule was called inactive.

For the molecule `CCCCCCCCCC`, the outcome was inactive.

As for `O=S1(=O)CC(Cl)(Cl)C(Cl)(Cl)C1`, the AC50 is 26.1 µM (active).

Take `COCCOc1cc2cc(C(=O)NC3CCN(C(C)C)CC3)n(CC(=O)Nc3ccc(Cl)cn3)c2cn1`: the AC50 was 19 µM (active).

`O=c1[nH]c2ccc(S(=O)CCN3CCC(Cc4ccc(F)cc4)CC3)cc2o1` (stereo not given): the concentration at half-maximal activity (AC50) was 5.31 µM (active).

`O=Cc1ccccc1C=O`: the result was inactive.

Regarding `Cc1nccn1-c1ccc(Sc2cccc(C3(C(N)=O)CCOCC3)c2)cc1`, the call was inactive.

Turning to `NC(=O)Cn1c(=O)cc(CCN2CCN(c3nccc4sccc34)CC2)c2ccc(F)cc21`, the molecule was classed as inactive.

In the case of `S=C(NC1CCCCC1)NC1CCCCC1`, the AC50 was 17.2 µM (active).

Consider `CCOC(=O)c1ccc(C2CCC(NC[C@H](O)COc3ccc(O)c(NS(C)(=O)=O)c3)CC2)cc1` (stereo not given in full), for which the AC50 was 15 µM (active).

In the case of `CC(C)CCCCCCOC(=O)C1CCCCC1C(=O)OCCCCCCC(C)C` (stereo not given), the molecule was called inactive.

For `NCc1cccc(C2CCN(C(=O)c3ccc(C#Cc4ccccc4F)o3)CC2)c1`, the half-maximal activity concentration (AC50) was 11.3 µM (active).

On to `Cn1cnc2c1c(=O)[nH]c(=O)n2C`, for which the molecule was called inactive.

Regarding `CCCC(=O)OCCC(C)C`, the molecule was called inactive.

Regarding `CC[C@H]1CC[C@H](NCc2cc3c(cc2OC)[C@H]2C[C@H]2C(=O)N3C)[C@H](c2ccccc2)N1`, the half-maximal activity concentration (AC50) was 15.7 µM (active).

With `CN1CCN(Cc2cc(-c3ccc4[nH]c(=O)oc4c3)co2)[C@@H](c2ccc(F)cc2)C1`, the molecule was classed as inactive.

For `N=C(N)c1ccc(OCCCCCOc2ccc(C(=N)N)cc2)cc1`, the AC50 is 21.9 µM (active).

On to `CSC(=O)c1cccc2nnsc12`, for which the AC50 is 1.32 µM (active).

As for `CN(C)c1ccc(C(=C2C=CC(=[N+](C)C)C=C2)c2ccc(N(C)C)cc2)cc1`, the AC50 is 17.1 µM (active).

Regarding `CCCCCCCCCCCC[N+](C)(C)C`, the molecule was classed as inactive.

`CCn1nc(C)c2c1C(=O)NCC(c1ccc(O)cc1)=N2`: the molecule was classed as inactive.

Turning to `S=C([S-])NCCNC(=S)[S-].[Mn+2]`, the outcome was inactive.

With `O=C(Nc1ccc(Cl)cc1)Nc1ccc(Cl)c(Cl)c1`, the molecule was classed as inactive.

For `CCCCCCCCCCCCCC[N+](C)(C)C`, the AC50 was 21.3 µM (active).

As for `CCN(CC)CCNc1ccc(CNC=O)c2sc3ccc(OC)cc3c(=O)c12`, the half-maximal activity concentration (AC50) was 15.7 µM (active).

With `c1ccc(Oc2ccccc2)cc1`, the result was inactive.

Turning to `Cc1cc(CCN2CCN(c3nsc4ccccc34)CC2)cc2c1NC(=O)CC2(C)C`, the molecule was classed as inactive.

For the molecule `Clc1cc(Cl)c2c(c1)N=C1CCCCCN1C2`, the AC50 is 0.463 µM (active).

Take `S=C(S)NCCNC(=S)S.[Mn+2].[S-]C([S-])=NCCN=C([S-])[S-].[Zn+2]`: the molecule was called inactive.

`CN[C@H]1CC[C@@H](c2ccc(Cl)c(Cl)c2)c2ccc(S(N)(=O)=O)cc21`: the AC50 was 25 µM (active).

As for `CCCCc1oc2ccccc2c1C(=O)c1cc(I)c(OCCN(CC)CC)c(I)c1`, the outcome was inactive.

With `CC(C)=CCC/C(C)=C\CO`, the molecule was classed as inactive.

On to `O=C1OC2(c3cc(Br)c(O)c(Br)c3Oc3c2cc(Br)c(O)c3Br)c2c(Cl)c(Cl)c(Cl)c(Cl)c21`, for which the concentration at half-maximal activity (AC50) is 2.75 µM (active).

`COc1ccc2cc(S(=O)(=O)N[C@H](CC(=O)N[C@H](Cc3ccc(CN4[C@H](C)CCC[C@@H]4C)cc3)C(=O)N(C)C(C)C)c3ccc4c(c3)OCO4)ccc2c1`: the AC50 is 30.6 µM (active).

As for `CNS(=O)(=O)c1cc(C(=O)N2CCC(CCN3C4CCC3CC(n3c(C)nc5ccccc53)C4)(c3cccc(F)c3)CC2)c(Cl)cc1F` (stereo not given), the call was inactive.
